“And” between values parts separate entries of the source, which are not always exact repeats. Equal entries are not always repeated. Records with an inconclusive call do not appear. Some compounds were tested as several samples or in several runs, with calls that do not always agree. The source made the active and inactive calls. The calls were made as follows, unless noted: active = hit-call score of the fitted dose curve at least 0.9, where 1 is the maximum; inactive = score below 0.9.
Tests used:
[1] = target: human RAR-related Orphan Receptor beta (RORb), RORB (gene 6096) (UniProt Q92753); assay: ATG_RORb_TRANS: Attagene TRANS-FACTORIAL HepG2 Assay for human RAR-related Orphan Receptor beta (RORb) (AID 2283010; active = hit-call score of the fitted dose curve at least 0.9, where 1 is the maximum)
Chain of human RAR-related Orphan Receptor beta (RORb), RORB (gene 6096) (Q92753 whole entry, looked up, the tested form may be a part): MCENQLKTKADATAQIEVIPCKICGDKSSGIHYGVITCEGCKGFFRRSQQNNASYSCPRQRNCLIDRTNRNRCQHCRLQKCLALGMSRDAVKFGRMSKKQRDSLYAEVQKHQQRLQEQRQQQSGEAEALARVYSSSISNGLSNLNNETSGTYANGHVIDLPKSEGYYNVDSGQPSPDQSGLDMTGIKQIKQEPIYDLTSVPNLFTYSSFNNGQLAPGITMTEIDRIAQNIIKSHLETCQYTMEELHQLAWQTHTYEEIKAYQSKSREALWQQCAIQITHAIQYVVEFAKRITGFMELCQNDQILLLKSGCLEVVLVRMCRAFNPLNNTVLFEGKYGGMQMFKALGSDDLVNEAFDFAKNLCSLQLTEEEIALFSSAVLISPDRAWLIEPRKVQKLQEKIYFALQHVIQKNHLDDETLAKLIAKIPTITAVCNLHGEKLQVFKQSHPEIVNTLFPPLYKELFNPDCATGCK
In short: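 Multiplexed transcription-factor reporter assay: HepG2 cells transiently carrying NR-Gal4/GAL4-UAS constructs, 24 h treatment, mRNA quantified by RT-PCR plus capillary electrophoresis fluorescence; activity scored as induction over DMSO.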

[2] = target: human Retinoid X Receptor beta (RXRb), RXRB (gene 6257) (UniProt P28702); assay: ATG_RXRb_TRANS: Attagene TRANS-FACTORIAL HepG2 Assay for human Retinoid X Receptor beta (RXRb) (AID 2283013; active = hit-call score of the fitted dose curve at least 0.9, where 1 is the maximum)
Chain of human Retinoid X Receptor beta (RXRb), RXRB (gene 6257) (P28702 whole entry, looked up, the tested form may be a part): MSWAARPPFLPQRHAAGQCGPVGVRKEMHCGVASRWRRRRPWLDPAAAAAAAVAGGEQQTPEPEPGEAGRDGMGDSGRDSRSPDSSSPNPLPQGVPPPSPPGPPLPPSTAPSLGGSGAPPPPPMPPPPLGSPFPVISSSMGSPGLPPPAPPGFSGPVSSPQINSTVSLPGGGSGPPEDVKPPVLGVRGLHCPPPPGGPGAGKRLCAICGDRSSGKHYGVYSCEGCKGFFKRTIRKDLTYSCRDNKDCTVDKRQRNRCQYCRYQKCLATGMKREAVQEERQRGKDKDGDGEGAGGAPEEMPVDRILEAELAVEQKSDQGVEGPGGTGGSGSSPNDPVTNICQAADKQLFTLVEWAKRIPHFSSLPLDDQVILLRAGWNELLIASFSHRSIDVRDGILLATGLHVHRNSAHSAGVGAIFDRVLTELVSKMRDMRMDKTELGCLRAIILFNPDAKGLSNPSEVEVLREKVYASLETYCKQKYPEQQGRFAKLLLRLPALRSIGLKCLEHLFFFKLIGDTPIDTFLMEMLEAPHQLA
In short: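 After a 24 h incubation with test chemical, transfected HepG2 cells carrying NR-Gal4 fusions and GAL4-UAS reporter transcription units yield RNA whose reporter cDNA is FAM-labelled, HpaI-cut and sized by capillary electrophoresis; increases over DMSO are scored.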

[3] = target: human Thyroid Receptor alpha (THRa1), THRA (gene 7067) (UniProt P10827); assay: ATG_THRa1_TRANS: Attagene TRANS-FACTORIAL HepG2 Assay for human Thyroid Receptor alpha (THRa1) (AID 2283014; active = hit-call score of the fitted dose curve at least 0.9, where 1 is the maximum)
Chain of human Thyroid Receptor alpha (THRa1), THRA (gene 7067) (P10827 whole entry, looked up, the tested form may be a part): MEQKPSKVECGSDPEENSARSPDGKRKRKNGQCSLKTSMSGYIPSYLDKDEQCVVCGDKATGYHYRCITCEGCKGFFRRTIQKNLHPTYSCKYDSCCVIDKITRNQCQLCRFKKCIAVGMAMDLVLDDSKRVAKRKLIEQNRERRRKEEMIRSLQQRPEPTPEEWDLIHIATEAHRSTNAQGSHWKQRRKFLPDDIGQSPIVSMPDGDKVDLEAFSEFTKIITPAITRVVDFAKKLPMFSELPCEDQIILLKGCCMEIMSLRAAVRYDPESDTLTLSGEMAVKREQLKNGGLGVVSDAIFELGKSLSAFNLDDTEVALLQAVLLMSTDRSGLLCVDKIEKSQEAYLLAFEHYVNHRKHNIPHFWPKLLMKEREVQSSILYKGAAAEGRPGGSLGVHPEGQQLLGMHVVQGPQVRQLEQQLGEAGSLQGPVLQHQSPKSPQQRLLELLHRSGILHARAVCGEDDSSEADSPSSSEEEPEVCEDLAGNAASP
In short: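 Reporter transcript induction, read by capillary electrophoresis of 6-FAM-labelled RT-PCR products, reflects activity of a transfected THRa1-Gal4 fusion in HepG2 liver cells. Cells were dosed for 24 h; activity was fitted in the positive direction against DMSO.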

[4] = read-out: E-selectin (Homo sapiens) (UniProt P16581); assay: BSK_3C_Eselectin: BioMAP Diversity Plus: 3C Assay for Eselectin Biomarker Activity (AID 2283015); settings: primary human endothelial cells (HUVEC); actives raise or lower the signal;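 as to outcome: cell surface E-selectin protein quantified by ELISA 24 h after dosing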
In short: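 ELISA read-out of E-selectin on endothelial monolayers after 24 h chemical treatment. Human umbilical vein primary cells served as the system, with DMSO defining baseline activity for bidirectional fitting.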

[5] = read-out: Interleukin-1 alpha (IL1a), IL1A (gene 3552); assay: BSK_BE3C_IL1a: BioMAP Diversity Plus: BE3C Assay for Interleukin-1 alpha (IL1a) Biomarker Activity (AID 2283016); settings: primary human bronchial epithelial cells; actives raise or lower the signal
In short: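 Measured in human lung primary bronchial epithelial cells: IL-1a by ELISA at 24 h after dosing, with bidirectional fitting against DMSO.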

[6] = read-out: Monocyte Chemoattractant Protein-1 (MCP1), CCL2 (gene 6347); assay: BSK_3C_MCP1: BioMAP Diversity Plus: 3C Assay for Monocyte Chemoattractant Protein-1 (MCP1) Biomarker Activity (AID 2283017); settings: primary human endothelial cells (HUVEC); actives raise or lower the signal
In short: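 ELISA read-out of MCP-1 from human umbilical vein endothelial cell cultures harvested 24 h post-dosing. Gain or loss of signal was fitted relative to DMSO.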

[7] = read-out: Monocyte Chemoattractant Protein-1 (MCP1), CCL2 (gene 6347); assay: BSK_4H_MCP1: BioMAP Diversity Plus: 4H Assay for Monocyte Chemoattractant Protein-1 (MCP1) Biomarker Activity (AID 2283018); settings: primary human endothelial cells (HUVEC); actives raise or lower the signal
In short: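 Primary human umbilical vein endothelium is exposed to chemical for 24 h before MCP-1 is assayed by ELISA. Concentration-response fitted bidirectionally relative to DMSO.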

[8] = read-out: Human Leukocyte Antigen - DR isotype (HLADR), HLA-DRA (gene 3122); assay: BSK_3C_HLADR: BioMAP Diversity Plus: 3C Assay for Human Leukocyte Antigen - DR isotype (HLADR) Biomarker Activity (AID 2283019); settings: primary human endothelial cells (HUVEC); actives raise or lower the signal;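 as to outcome: ELISA of cell-surface HLA-DR on HUVEC 24 h after dosing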
In short: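 ELISA readout of surface HLA-DR on human umbilical vein endothelium, taken 24 h after chemical treatment. Gain- and loss-of-signal were both fitted relative to DMSO.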

[9] = read-out: Interleukin-8 (IL8), CXCL8 (gene 3576); assay: BSK_3C_IL8: BioMAP Diversity Plus: 3C Assay for Interleukin-8 (IL8) Biomarker Activity (AID 2283020); settings: primary human endothelial cells (HUVEC); actives raise or lower the signal
In short: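 Using DMSO-treated wells as the baseline, bidirectional curve fitting was applied to ELISA-measured IL-8 from human umbilical vein endothelial cultures sampled 24 h after compound addition.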

[10] = read-out: Monokine induced gamma interferon (MIG), CXCL9 (gene 4283); assay: BSK_3C_MIG: BioMAP Diversity Plus: 3C Assay for Monokine induced gamma interferon (MIG) Biomarker Activity (AID 2283021); settings: primary human endothelial cells (HUVEC); actives raise or lower the signal;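 as to AC50: MIG protein level measured by immunoassay in the treated endothelial cultures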
In short: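 ELISA-measured MIG in dosed HUVEC 3C cultures at 24 h, analysed by bidirectional fitting with DMSO defining baseline activity.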

[11] = target: human Vitamin D Receptor (VDR), VDR (gene 7421) (UniProt P11473); assay: ATG_VDR_TRANS: Attagene TRANS-FACTORIAL HepG2 Assay for human Vitamin D Receptor (VDR) (AID 2283022; active = hit-call score of the fitted dose curve at least 0.9, where 1 is the maximum)
Chain of human Vitamin D Receptor (VDR), VDR (gene 7421) (P11473 whole entry, looked up, the tested form may be a part): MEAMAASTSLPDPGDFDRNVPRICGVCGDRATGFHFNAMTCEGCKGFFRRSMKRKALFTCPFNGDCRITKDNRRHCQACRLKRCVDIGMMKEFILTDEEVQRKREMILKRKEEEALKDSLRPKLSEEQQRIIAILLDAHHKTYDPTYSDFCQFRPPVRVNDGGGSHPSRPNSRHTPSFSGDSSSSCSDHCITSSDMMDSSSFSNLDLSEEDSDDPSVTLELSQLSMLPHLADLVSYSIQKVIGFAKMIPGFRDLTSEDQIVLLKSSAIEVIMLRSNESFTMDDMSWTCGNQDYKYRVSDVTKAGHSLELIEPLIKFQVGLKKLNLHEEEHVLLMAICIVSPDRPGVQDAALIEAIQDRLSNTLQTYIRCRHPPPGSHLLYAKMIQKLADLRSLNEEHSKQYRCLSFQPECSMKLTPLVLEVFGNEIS
In short: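 Steps: transfect HepG2 with GAL4-UAS-driven reporter constructs; dose compounds 24 h; isolate RNA, reverse-transcribe, PCR-amplify with 6-FAM-labelled primer extension and HpaI digestion; quantify fragments by capillary electrophoresis relative to DMSO.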

[12] = BSK_3C_SRB: Viability Assessment in the BioMAP Diversity Plus: 3C Assay (AID 2283023); settings: primary human endothelial cells (HUVEC);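 also: fitted both ways against DMSO so a hit may be signal rise or drop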
In short: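 Absorbance at 560 nm of sulforhodamine B-stained (0.1%) total protein served as a cytotoxicity readout in human umbilical vein endothelial cells, 24 h after chemical treatment. Signal was fitted bidirectionally relative to DMSO.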

[13] = read-out: Matrix Metallopeptidase 1 (MMP1), MMP1 (gene 4312); assay: BSK_BE3C_MMP1: BioMAP Diversity Plus: BE3C Assay for Matrix Metallopeptidase 1 (MMP1) Biomarker Activity (AID 2283024); settings: primary human bronchial epithelial cells; actives raise or lower the signal
In short: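 In this multiplexed primary-cell system, human bronchial epithelium received chemicals for 24 h before an ELISA for MMP1. Values reflect bidirectional fits normalised to the DMSO baseline.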

[14] = BSK_3C_Vis: BioMAP Diversity Plus: 3C Assay for Morphology Visualization (AID 2283025); settings: primary human endothelial cells (HUVEC);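 also: fitted both ways so gain or loss versus DMSO counts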;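 as to AC50: light microscopy image of cell morphology used as background control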
In short: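 Light-microscopy morphology readout, 24 h exposure, human primary umbilical vein endothelium; analysed relative to DMSO with bidirectional fitting.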

[15] = read-out: Pselectin, SELP (gene 6403); assay: BSK_4H_Pselectin: BioMAP Diversity Plus: 4H Assay for Pselectin Biomarker Activity (AID 2283026); settings: primary human endothelial cells (HUVEC); actives raise or lower the signal
In short: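 Bidirectional fits against DMSO gave the endpoint. Cells: primary human umbilical vein endothelium, chemical-treated for 24 h before ELISA detection of P-selectin.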

[16] = BSK_4H_SRB: Viability Assessment in the BioMAP Diversity Plus: 4H Assay (AID 2283027); settings: primary human endothelial cells (HUVEC);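 also: cells exposed to compound for 24 h before staining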;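 as to AC50: curves fitted both ways versus DMSO so AC50 may be loss or gain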
In short: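 Cytotoxicity read-out in primary human endothelial cells: after 24 h compound exposure, cells were TCA-fixed (10%), stained with 0.1% SRB and absorbance taken at 560 nm. Values fitted in both directions relative to DMSO.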

[17] = BSK_BE3C_SRB: Viability Assessment in the BioMAP Diversity Plus: BE3C Assay (AID 2283028); settings: primary human bronchial epithelial cells;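 as to AC50: fitted both ways so AC50 may mark signal gain or loss versus DMSO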
In short: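 Cells (human bronchial epithelial, primary) are treated with chemicals, and after 24 h the parallel cultures are fixed in 10% TCA. These are then stained with 0.1% SRB and read at 560 nm. Gain or loss of signal is fitted relative to DMSO.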

[18] = target: human RAR-related Orphan Receptor gamma (RORg), RORC (gene 6097) (UniProt P51449); assay: ATG_RORg_TRANS: Attagene TRANS-FACTORIAL HepG2 Assay for human RAR-related Orphan Receptor gamma (RORg) (AID 2283011; active = hit-call score of the fitted dose curve at least 0.9, where 1 is the maximum)
Chain of human RAR-related Orphan Receptor gamma (RORg), RORC (gene 6097) (P51449 whole entry, looked up, the tested form may be a part): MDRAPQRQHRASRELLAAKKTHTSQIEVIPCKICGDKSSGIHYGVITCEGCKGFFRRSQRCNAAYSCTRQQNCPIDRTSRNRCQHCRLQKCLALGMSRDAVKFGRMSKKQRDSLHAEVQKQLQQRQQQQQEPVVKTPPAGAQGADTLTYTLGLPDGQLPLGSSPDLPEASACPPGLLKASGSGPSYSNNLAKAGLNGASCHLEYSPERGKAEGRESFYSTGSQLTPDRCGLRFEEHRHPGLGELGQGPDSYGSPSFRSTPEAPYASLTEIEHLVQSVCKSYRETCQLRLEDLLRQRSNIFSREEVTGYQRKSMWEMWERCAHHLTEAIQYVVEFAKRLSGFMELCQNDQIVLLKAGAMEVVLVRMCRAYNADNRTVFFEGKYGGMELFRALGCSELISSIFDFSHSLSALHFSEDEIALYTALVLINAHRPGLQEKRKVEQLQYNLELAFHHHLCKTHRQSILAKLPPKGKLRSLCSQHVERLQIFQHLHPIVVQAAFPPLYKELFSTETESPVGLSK
In short: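 First, HepG2 liver cells were transfected with GAL4-UAS-driven reporter constructs and the RORg-Gal4 fusion. Next, they were treated with chemical for 24 h. Finally, reporter mRNA was quantified by RT-PCR and capillary electrophoresis, with upward activity fitted against DMSO.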

[19] = target: Retinoic acid receptor RXR-alpha (Homo sapiens) (UniProt P19793); assay: ATG_RXRa_TRANS: Attagene TRANS-FACTORIAL HepG2 Assay for human Retinoid X Receptor alpha (RXRa) (AID 2283012; active = hit-call score of the fitted dose curve at least 0.9, where 1 is the maximum)
Chain of Retinoic acid receptor RXR-alpha (Homo sapiens) (P19793 whole entry, looked up, the tested form may be a part): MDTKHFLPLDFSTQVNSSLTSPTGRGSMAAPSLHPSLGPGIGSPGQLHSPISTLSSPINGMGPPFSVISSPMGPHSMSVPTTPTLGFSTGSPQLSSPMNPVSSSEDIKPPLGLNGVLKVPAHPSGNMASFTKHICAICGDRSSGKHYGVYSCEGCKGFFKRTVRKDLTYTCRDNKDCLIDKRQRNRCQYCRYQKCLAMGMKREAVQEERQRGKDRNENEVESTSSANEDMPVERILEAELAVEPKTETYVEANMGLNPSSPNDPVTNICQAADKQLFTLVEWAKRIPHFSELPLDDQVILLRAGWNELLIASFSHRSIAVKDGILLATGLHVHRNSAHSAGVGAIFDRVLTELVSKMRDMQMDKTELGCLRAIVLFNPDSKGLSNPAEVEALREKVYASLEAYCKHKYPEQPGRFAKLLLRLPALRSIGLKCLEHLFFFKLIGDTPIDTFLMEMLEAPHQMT
In short: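 Chimeric NR-GAL4 trans-activation in HepG2, 24 h treatment; reporter transcripts quantified by fluorescence on capillary electrophoresis, analysed for upward change from DMSO.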

[20] = read-out: Thrombomodulin, THBD (gene 7056); assay: BSK_3C_Thrombomodulin: BioMAP Diversity Plus: 3C Assay for Thrombomodulin Biomarker Activity (AID 2283029); settings: primary human endothelial cells (HUVEC); actives raise or lower the signal
In short: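 In a multiplexed primary-cell system, human umbilical vein endothelium received chemical and was assayed 24 h later for thrombomodulin by ELISA. Parallel cultures were SRB-stained (0.1% SRB after 10% TCA fixation, read at 560 nm) to flag cytotoxicity.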

Chain of E-selectin (Homo sapiens) (P16581 whole entry, looked up): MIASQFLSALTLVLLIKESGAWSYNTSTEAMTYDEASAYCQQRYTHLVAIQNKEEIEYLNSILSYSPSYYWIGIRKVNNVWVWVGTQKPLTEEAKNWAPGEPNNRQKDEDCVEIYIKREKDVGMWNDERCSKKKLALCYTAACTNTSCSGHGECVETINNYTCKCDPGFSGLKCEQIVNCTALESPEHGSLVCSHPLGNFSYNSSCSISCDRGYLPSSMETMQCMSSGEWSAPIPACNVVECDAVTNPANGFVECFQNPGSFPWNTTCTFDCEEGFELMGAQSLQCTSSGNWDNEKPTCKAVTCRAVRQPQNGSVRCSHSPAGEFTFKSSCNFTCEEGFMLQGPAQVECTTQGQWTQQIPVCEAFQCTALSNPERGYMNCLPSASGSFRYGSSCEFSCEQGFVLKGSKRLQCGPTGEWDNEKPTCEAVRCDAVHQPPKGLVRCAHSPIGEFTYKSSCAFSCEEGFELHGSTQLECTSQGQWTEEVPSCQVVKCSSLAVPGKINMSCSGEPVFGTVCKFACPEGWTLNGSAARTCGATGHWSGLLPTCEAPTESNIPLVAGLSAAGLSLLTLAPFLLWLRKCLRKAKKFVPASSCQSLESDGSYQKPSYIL

With CC1=C(C(=O)Nc2ccccc2)SCCO1 the outcome [1] was “inactive”, the outcome [2] was “inactive” and the outcome [3] was “inactive”. For the same compound, the outcome [4] was “inactive”, the outcome [5] was “inactive” and the outcome [6] was “inactive”. For the same compound, the outcome [7] was “inactive”, the AC50 [8] was 10.6 µM (active) and the outcome [9] was “inactive”. The outcome [10] was “inactive”, the outcome [11] was “inactive” and the outcome [12] was “inactive”. For the same compound, the outcome [13] was “inactive”, the outcome [14] was “inactive” and the outcome [15] was “inactive”. The outcome [16] was “inactive” and the outcome [17] was “inactive”.

For C#CCOS(=O)OC1CCCCC1Oc1ccc(C(C)(C)C)cc1 (stereo not drawn), the outcome [1] was “inactive”, the outcome [18] was “inactive” and the outcome [19] was “inactive”. The outcome [3] was “inactive”, the AC50 [4] was 1.13 µM (active) and the AC50 [5] was 30.3 µM (active). For the same compound, the AC50 [6] was 10.9 µM (active), the AC50 [7] was 10.1 µM (active) and the AC50 [8] was 6.28 µM (active). The AC50 [9] was 7.04 µM (active), the AC50 [10] was 20 µM (active) and the AC50 [12] was 12.3 µM (active). For the same compound, the outcome [13] was “inactive”, the AC50 [14] was 5.07 µM (active) and the AC50 [15] was 3.97 µM (active). The AC50 [16] was 11.3 µM (active) and the AC50 [17] was 22.7 µM (active).

For CCCCNC(=O)OCC#CI, the outcome [1] was “inactive”, the outcome [18] was “inactive” and the outcome [19] was “inactive”. The outcome [2] was “inactive”, the outcome [3] was “inactive” and the AC50 [4] was 31.6 µM (active) and 31.8 µM (active). For the same compound, the AC50 [5] was 33.7 µM (active) and 29.6 µM (active), the AC50 [6] was 24.9 µM (active) and 19.2 µM (active) and the AC50 [7] was 26 µM (active) and 14.8 µM (active). The AC50 [8] was 8.66 µM (active) and 11 µM (active), the AC50 [9] was 26.2 µM (active) and 28.9 µM (active) and the AC50 [10] was 32.3 µM (active) and 34.4 µM (active). The outcome [11] was “inactive”, the AC50 [12] was 18.9 µM (active) and 21.1 µM (active) and the AC50 [13] was 32.9 µM (active). The AC50 [14] was 11.9 µM (active) and 14.4 µM (active), the AC50 [15] was 12.8 µM (active) and 16.1 µM (active) and the AC50 [16] was 29 µM (active) and 27.9 µM (active). For the same compound, the AC50 [17] was 21.5 µM (active) and 26.9 µM (active).

In the case of COP(N)(=O)SC (stereo not drawn), the outcome [1] is reported as “inactive”, the outcome [18] is reported as “inactive” and the outcome [19] is reported as “inactive”. For the same compound, the outcome [2] was “inactive”, the outcome [4] was “inactive” and the outcome [5] was “inactive”. For the same compound, the outcome [6] was “inactive”, the outcome [7] was “inactive” and the outcome [8] was “inactive”. For the same compound, the outcome [9] was “inactive”, the outcome [10] was “inactive” and the outcome [12] was “inactive”. The outcome [13] was “inactive”, the outcome [14] was “inactive” and the outcome [15] was “inactive”. The outcome [16] was “inactive”, the outcome [17] was “inactive” and the outcome [20] was “inactive”.

For CCCCOC(=O)c1ccccc1C(=O)OCCCC, the outcome [1] was “inactive”, the outcome [18] was “inactive” and the outcome [19] was “inactive”. For the same compound, the AC50 [2] was 64.6 µM (active) and 65.2 µM (active) and 68.9 µM (active), the outcome [2] was “inactive” and the AC50 [3] was 39.6 µM (active) and 35.1 µM (active) and 2.44 µM (active). For the same compound, the outcome [4] was “inactive”, the outcome [5] was “inactive” and the outcome [6] was “inactive”. For the same compound, the AC50 [7] was 26.4 µM (active), the outcome [7] was “inactive” and the outcome [8] was “inactive”. For the same compound, the outcome [9] was “inactive”, the outcome [10] was “inactive” and the outcome [11] was “inactive”. The AC50 [12] was 15.2 µM (active), the outcome [12] was “inactive” and the outcome [13] was “inactive”. For the same compound, the outcome [14] was “inactive”, the outcome [15] was “inactive” and the outcome [16] was “inactive”. The outcome [17] was “inactive” and the outcome [20] was “inactive”.

Source: PubChem BioAssay (EPA / NIEHS)
